# Test results: the supplement of paper PMC6555819
# Tested on: PPARg:RXRa 270nM:90nM, anti-RXR (NR concentration 270 nM, RXRa partner concentration 90 nM)
# Test: PBM binding z-score (relative to random genomic background probes); higher = stronger binding; sequences stand for … in GC…GCGATTGACAGCGTAGAATGAAGG
# Summary of the method: (§1)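 Scanned fluorescence from custom Agilent 4×180K protein-binding microarrays was regression-normalized. Binding z-scores use random background probes as reference. Ligand-free nuclear receptor dimers were incubated on the arrays for 1 h and detected with antibodies against each partner (one per run).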
row,Sequence,PBM binding z-score
1,GGAACGAGGGCATTCGAGTTGATGGCATGGCGAT,0.324
2,GCGACTGGGGCAAAGCTGGTTACCATAAGGTTGG,1.26
3,ATCGCAAGGTCGAAGGTGAGTATACCCACCCGAA,3.69
4,CGTCCCAGGTCAATGCTAGGTCAGTGAAAGCATT,3.05
5,GCATATAGGTAATACAAGGTGAAAGGCCGATTGT,2.86
6,ACAACGAGGGCACGCTGAGTTGATAGCAGAGTAG,1.19
7,CAAACTAGGTCATGGTCAAAGTCGGTTTGTGCCA,6.86
8,CGTCCAAGGTGAGCAGGTCAGTGAAAGCGACGTG,1.08
9,TTACCAAGGTGAGCTGAGGTTGTTGATCCAACTC,0.187
10,GCTAGTTGGTCAGTAAGAGGTCACACACCGGTCG,2.95
11,CGTCCAAGGTCAATGCTAGGTCAATGAAAGCATT,4.97
12,GCTAGTTGGTCAGCAAAAGGTCACACACCGGTCG,4.05
13,CCTAGTTGGTCATGAGGTCACACACCGGATATGA,4.5
14,CCAGACAGGTGTAAGGTAACTCAGTCTGGTACGC,0.842
15,TCGAGGAGGTTAGTCGGGGCATTCAGCCAACATA,0.893
16,ATCGAAAGGTCGAGGTGAGTAGAGAGAAAGGGAA,3.59
17,CCGACTGGGACAAAGGTTACCATACTCAGTACGA,8.78
18,CCGACTGGGGCATAAAGGTTACCATACCATCCGG,3.77

# Tested on: PPARg:RXRa 30nM:10nM, anti-RXR (NR concentration 30 nM, RXRa partner concentration 10 nM)
# Test: as above
# Summary of the method: as §1
row,Sequence,PBM binding z-score
1,CGAACTAGGTCAGCCAGGACAGTGAATACATTGA,2.28
2,GGTGCTAGGTCAGGTTGGTCAGCTAACGGGTACG,0.315
3,CCTCGGAGGACAGAAGGTAAGAGCTGTCCGCTTT,-1.03
4,TCTTGTAGAGCAACAGGAGGTTAAGAAAGATCGA,1.4
5,TGATATAGGTAATACAGGTGAAAGTCGGCATCTA,1.33
6,GCTGCTAGGTCAGGTTGGTCAGCTGACGGGTACG,-0.528
7,GATACAGGGTCATGGCCAGAGTACGCGTATTGAT,2.73
8,CCTACTGGGCCAAAGGTCACTGATTCCAATGCTC,10.2
9,GCGATTGGGGCATCAGCAGGTTACCATAACTTAA,-0.258
10,GCTTACGCGTCAAAGGTTATAGCATGAATAGAAT,2.28
11,TCGAGCAGGCCAGAGGGTCACTCAAGAGGTACGG,0.223
12,CCTGCTAGGTCAATGGTCAGATAAAGCAGCTCGC,2.77
13,AGAACGAGGGCACGCTTAGTTGATAGCAGAGTAG,0.46
14,TCTGCTAGGTCAAGGATGGTCAGCTAATCTGCTA,2.02
15,TCGAGTAGGTTAATCGGGGCATTCAGCCAACATA,1.04
16,CGTCCAAGGTCAAGGTCATTGAAAGAGACTCGAA,3.18
17,TTACCAAGGTGAGAGGTCGTTGATGCACGCCTTG,4.84
18,CCTAGCAGGCCAATCTGGGTCACTAAAGGCTTGA,-0.068
19,CGTCCAAGGTTAGCAGGTCAGTGAAAGCGACGTG,-0.171
20,CGTCCAAGGTCAATGCTCGGTCAGTGAAAGCATT,1.61

row,Sequence,PBM binding z-score
1,CCTAGCAAGCCAATCTGGGTCACTCAAGGCTTGA,-0.259
2,AGTCTAAGTTCACTAGGTAACGTAAGATTCAGCT,1.57
3,GGAACGAGGGCATTCGAGTTGATGGCATGGCGAT,-0.665
4,GCGACTGGGGCAAAGCTGGTTACCATAAGGTTGG,-0.311
5,ATCGCAAGGTCGAAGGTGAGTATACCCACCCGAA,0.969
6,CGTCCCAGGTCAATGCTAGGTCAGTGAAAGCATT,0.367
7,GCATATAGGTAATACAAGGTGAAAGGCCGATTGT,1.05
8,ACAACGAGGGCACGCTGAGTTGATAGCAGAGTAG,0.248
9,CAAACTAGGTCATGGTCAAAGTCGGTTTGTGCCA,4.7
10,CGTCCAAGGTGAGCAGGTCAGTGAAAGCGACGTG,-0.475
11,TTACCAAGGTGAGCTGAGGTTGTTGATCCAACTC,-0.357
12,GCTAGTTGGTCAGTAAGAGGTCACACACCGGTCG,1.14
13,CGTCCAAGGTCAATGCTAGGTCAATGAAAGCATT,1.54
14,GCTAGTTGGTCAGCAAAAGGTCACACACCGGTCG,1.79
15,CCTAGTTGGTCATGAGGTCACACACCGGATATGA,2.25
16,CCAGACAGGTGTAAGGTAACTCAGTCTGGTACGC,-0.246
17,TCGAGGAGGTTAGTCGGGGCATTCAGCCAACATA,1.23
18,ATCGAAAGGTCGAGGTGAGTAGAGAGAAAGGGAA,1.45
19,CCGACTGGGACAAAGGTTACCATACTCAGTACGA,8.13
20,CCGACTGGGGCATAAAGGTTACCATACCATCCGG,2.08

# Tested on: PPARg:RXRa 90nM:30nM, anti-RXR (NR concentration 90 nM, RXRa partner concentration 30 nM)
# Test: as above
# Summary of the method: as §1
row,Sequence,PBM binding z-score
1,CGAACTAGGTCAGCCAGGACAGTGAATACATTGA,4.35
2,GGTGCTAGGTCAGGTTGGTCAGCTAACGGGTACG,1.35
3,CCTCGGAGGACAGAAGGTAAGAGCTGTCCGCTTT,-0.914
4,TCTTGTAGAGCAACAGGAGGTTAAGAAAGATCGA,0.921
5,TGATATAGGTAATACAGGTGAAAGTCGGCATCTA,2.05
6,GCTGCTAGGTCAGGTTGGTCAGCTGACGGGTACG,0.514
7,GATACAGGGTCATGGCCAGAGTACGCGTATTGAT,4.67
8,CCTACTGGGCCAAAGGTCACTGATTCCAATGCTC,11.6
9,GCGATTGGGGCATCAGCAGGTTACCATAACTTAA,-0.582
10,GCTTACGCGTCAAAGGTTATAGCATGAATAGAAT,4.07
11,TCGAGCAGGCCAGAGGGTCACTCAAGAGGTACGG,1.31
12,CCTGCTAGGTCAATGGTCAGATAAAGCAGCTCGC,4.96
13,AGAACGAGGGCACGCTTAGTTGATAGCAGAGTAG,1.5
14,TCTGCTAGGTCAAGGATGGTCAGCTAATCTGCTA,2.71
15,TCGAGTAGGTTAATCGGGGCATTCAGCCAACATA,1.31
16,CGTCCAAGGTCAAGGTCATTGAAAGAGACTCGAA,5.62
17,TTACCAAGGTGAGAGGTCGTTGATGCACGCCTTG,6.5
18,CCTAGCAGGCCAATCTGGGTCACTAAAGGCTTGA,0.891
19,CGTCCAAGGTTAGCAGGTCAGTGAAAGCGACGTG,1.04
20,CGTCCAAGGTCAATGCTCGGTCAGTGAAAGCATT,2.79

row,Sequence,PBM binding z-score
1,CCTAGCAAGCCAATCTGGGTCACTCAAGGCTTGA,0.994
2,AGTCTAAGTTCACTAGGTAACGTAAGATTCAGCT,3.02
3,GGAACGAGGGCATTCGAGTTGATGGCATGGCGAT,-0.326
4,GCGACTGGGGCAAAGCTGGTTACCATAAGGTTGG,0.816
5,ATCGCAAGGTCGAAGGTGAGTATACCCACCCGAA,2.25
6,CGTCCCAGGTCAATGCTAGGTCAGTGAAAGCATT,1.97
7,GCATATAGGTAATACAAGGTGAAAGGCCGATTGT,2.2
8,ACAACGAGGGCACGCTGAGTTGATAGCAGAGTAG,0.944
9,CAAACTAGGTCATGGTCAAAGTCGGTTTGTGCCA,6.63
10,CGTCCAAGGTGAGCAGGTCAGTGAAAGCGACGTG,0.388
11,TTACCAAGGTGAGCTGAGGTTGTTGATCCAACTC,-0.0442
12,GCTAGTTGGTCAGTAAGAGGTCACACACCGGTCG,2.34
13,CGTCCAAGGTCAATGCTAGGTCAATGAAAGCATT,3.64
14,GCTAGTTGGTCAGCAAAAGGTCACACACCGGTCG,3.39
15,CCTAGTTGGTCATGAGGTCACACACCGGATATGA,3.46
16,CCAGACAGGTGTAAGGTAACTCAGTCTGGTACGC,0.409
17,TCGAGGAGGTTAGTCGGGGCATTCAGCCAACATA,0.779
18,ATCGAAAGGTCGAGGTGAGTAGAGAGAAAGGGAA,2.36
19,CCGACTGGGACAAAGGTTACCATACTCAGTACGA,10.5
20,CCGACTGGGGCATAAAGGTTACCATACCATCCGG,3.81
